Settings in all cases: mRNA level, 48 h; actives raise or lower the signal
Read-out in assay [1]: Pro-epidermal growth factor (Homo sapiens) (UniProt P01133)
Kind of assay: LTEA_HepaRG_EGF: Life Technologies and Expression Analysis (LTEA) Assay for Epidermal growth factor (EGF) using HepaRG (AID 2283489). Put shortly: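 HepaRG cells (~100,000/well, 48 h pre-culture) exposed in duplicate for 48 h in serum-free induction medium to 8 half-log concentrations up to 100 uM in 0.5% DMSO. EGF mRNA by qRT-PCR, normalized to ACTB/GAPDH/POLR2A; bidirectional fit versus DMSO.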

Read-out in assay [2]: Ezrin (EZR), EZR (gene 7430)
Briefly: LTEA_HepaRG_EZR: Life Technologies and Expression Analysis (LTEA) Assay for Ezrin (EZR) using HepaRG (AID 2283491). Put shortly:
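EZR transcript levels came from Fluidigm qRT-PCR and were normalized to three housekeeping genes after 48 h chemical exposure of HepaRG cells. Dosing used an 8-point half-log series with a 100 uM top concentration in 0.5% DMSO, tested in duplicate; both directions were fitted versus vehicle.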

Read-out in assay [3]: Cytochrome P450 3A7 (Homo sapiens) (UniProt P24462)
Briefly: LTEA_HepaRG_CYP3A7: Life Technologies and Expression Analysis (LTEA) Assay for CYP3A7 using HepaRG (AID 2283492). Put shortly:
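Differentiated HepaRG cells in serum-free induction medium exposed 48 h in duplicate to 8-point half-log series from 100 uM top in 0.5% DMSO. CYP3A7 mRNA by qRT-PCR, normalized to ACTB/GAPDH/POLR2A, bidirectional fit versus DMSO.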

Read-out in a further assay: CYP3A5 (gene 1577)
Kind of assay: LTEA_HepaRG_CYP3A5: Life Technologies and Expression Analysis (LTEA) Assay for CYP3A5 using HepaRG (AID 2283493). Put shortly:
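Human HepaRG hepatic cells receive 48 h chemical treatment at eight concentrations (half-log steps from 100 uM) in 0.5% DMSO. Expression of CYP3A5 is quantified by Fluidigm qRT-PCR and normalized to three reference genes.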

Read-out in assay [4]: Fatty Acid-Binding Protein 1 (FABP1), FABP1 (gene 2168)
Kind of assay: LTEA_HepaRG_FABP1: Life Technologies and Expression Analysis (LTEA) Assay for Fatty Acid-Binding Protein 1 (FABP1) using HepaRG (AID 2283494). Put shortly:
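qRT-PCR readout of FABP1 transcript (normalized to three housekeeping genes) after 48 h chemical exposure of HepaRG cells; eight concentrations, half-log steps, max 100 uM, 0.5% DMSO vehicle; gain or loss fitted relative to DMSO baseline.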

Read-out in assay [5]: Cytochrome P450 4A22 (Homo sapiens) (UniProt Q5TCH4)
Kind of assay: LTEA_HepaRG_CYP4A22: Life Technologies and Expression Analysis (LTEA) Assay for Cytochrome P450 4A22 (CYP4A22) using HepaRG (AID 2283495). Put shortly: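 Differentiated HepaRG cells in serum-free induction medium exposed 48 h in duplicate to eight half-log concentrations up to 100 uM in 0.5% DMSO. CYP4A22 mRNA quantified by TaqMan qRT-PCR, normalized to ACTB, GAPDH and POLR2A; bidirectional fit versus DMSO.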

Read-out in assay [6]: Cytochrome P450 7A1 (Homo sapiens) (UniProt P22680)
Briefly: LTEA_HepaRG_CYP7A1: Life Technologies and Expression Analysis (LTEA) Assay for Cytochrome P450 7A1 (CYP7A1) using HepaRG (AID 2283496). Put shortly: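 HepaRG, 48 h exposure, 8-pt half-log series from 100 uM, 0.5% DMSO vehicle, duplicates. Readout: TaqMan qRT-PCR mRNA vs three housekeeping genes; bidirectional curve fit against DMSO baseline.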

Read-out in assay [7]: Glutathione S-Transferase (GSTA2), GSTA2 (gene 2939)
Kind of assay: LTEA_HepaRG_GSTA2: Life Technologies and Expression Analysis (LTEA) Assay for Glutathione S-Transferase (GSTA2) using HepaRG (AID 2283497). Put shortly:
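qRT-PCR readout of GSTA2 transcript, normalized to three housekeeping genes, fitted bidirectionally against 0.5% DMSO baseline. Differentiated HepaRG cells received compound for 48 h at 8 concentrations (top 100 uM, half-log steps).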

Read-out in assay [8]: Glutamate-cysteine ligase catalytic (GCLC), GCLC (gene 2729)
Briefly: LTEA_HepaRG_GCLC: Life Technologies and Expression Analysis (LTEA) Assay for Glutamate-cysteine ligase catalytic (GCLC) using HepaRG (AID 2283498). Put shortly:
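HepaRG, 48 h exposure, 8-pt half-log series from 100 uM, 0.5% DMSO vehicle; TaqMan qRT-PCR for GCLC mRNA, housekeeping-normalized; bidirectional curve fit vs DMSO baseline.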

Read-out in assay [9]: Glutamate-cysteine ligase regulatory (GCLM), GCLM (gene 2730)
Briefly: LTEA_HepaRG_GCLM: Life Technologies and Expression Analysis (LTEA) Assay for Glutamate-cysteine ligase regulatory (GCLM) using HepaRG (AID 2283500). Put shortly:
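Endpoint is GCLM transcript level by qRT-PCR, normalized to three housekeeping genes, after 48 h chemical exposure of human HepaRG cells (0.5% DMSO vehicle, top 100 uM, half-log dilutions). Fitting was bidirectional relative to DMSO.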

Read-out in assay [10]: Glutathione S-transferase M3 (GSTM3), GSTM3 (gene 2947)
Briefly: LTEA_HepaRG_GSTM3: Life Technologies and Expression Analysis (LTEA) Assay for Glutathione S-transferase M3 (GSTM3) using HepaRG (AID 2283501). Put shortly:
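Differentiated human HepaRG cells were exposed in duplicate for 48 h in serum-free induction medium, 8 points from 100 uM top in half-log steps, 0.5% DMSO. GSTM3 mRNA was measured by TaqMan qRT-PCR, normalized to ACTB, GAPDH and POLR2A; bidirectional fit versus DMSO.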

Read-out in assay [11]: Heat shock 70 kDa protein 1 (HSPA1A), gene 3303
Kind of assay: LTEA_HepaRG_HSPA1A: Life Technologies and Expression Analysis (LTEA) Assay for Heat shock 70 kDa protein 1 (HSPA1A) using HepaRG (AID 2283502). Put shortly:
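Cells were plated and cultured for 48 h, then switched to serum-free induction medium. Chemicals were added at eight half-log concentrations up to 100 uM for 48 h. RNA was then isolated and HSPA1A measured by qRT-PCR with bidirectional curve fitting against DMSO.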

Read-out in assay [12]: Hypoxia-inducible factor 1-alpha (Homo sapiens) (UniProt Q16665)
Kind of assay: LTEA_HepaRG_HIF1A: Life Technologies and Expression Analysis (LTEA) Assay for Hypoxia-inducible factor 1 (HIF1A) Trancription factor using HepaRG (AID 2283503). Put shortly:
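HIF1A transcript level read by qRT-PCR (ACTB, GAPDH, POLR2A normalization) after 48 h chemical exposure of HepaRG cultures. Eight half-log concentrations, top 100 uM, 0.5% DMSO vehicle, duplicates; bidirectional curve fit against DMSO baseline.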

Read-out in assay [13]: 3-Hydroxy-3-Methylglutaryl-CoA Synthase 2 (HMGCS2), HMGCS2 (gene 3158)
Briefly: LTEA_HepaRG_HMGCS2: Life Technologies and Expression Analysis (LTEA) Assay for 3-Hydroxy-3-Methylglutaryl-CoA Synthase 2 (HMGCS2) using HepaRG (AID 2283504). Put shortly: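 Human HepaRG cells in serum-free induction medium were exposed in duplicate for 48 h to 8-point half-log series from 100 uM top in 0.5% DMSO. HMGCS2 mRNA measured by TaqMan qRT-PCR, normalised to ACTB, GAPDH, POLR2A; bidirectional fit versus DMSO.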

Read-out in another assay: HGF (gene 3082)
Briefly: LTEA_HepaRG_HGF: Life Technologies and Expression Analysis (LTEA) Assay for Hepatocyte Growth Facto (HGF) using HepaRG (AID 2283505). Put shortly:
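Differentiated HepaRG cells in serum-free induction medium exposed 48 h in duplicate, 8 half-log concentrations from 100 uM in 0.5% DMSO. HGF mRNA by qRT-PCR, normalised to ACTB, GAPDH, POLR2A; bidirectional fitting.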

Read-out in assay [14]: Insulin Like Growth Factor 1 (IGF1), IGF1 (gene 3479)
Briefly: LTEA_HepaRG_IGF1: Life Technologies and Expression Analysis (LTEA) Assay for Insulin Like Growth Factor 1 (IGF1) using HepaRG (AID 2283506). Put shortly: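 Cells are thawed, plated and cultured 48 h, then exposed in duplicate to chemical (highest 100 uM, half-log steps, 0.5% DMSO) for another 48 h. Total RNA is analysed by Fluidigm qRT-PCR for IGF1 expression relative to vehicle.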

Read-out in assay [15]: Insulin-like growth factor-binding protein 1 (IGFBP1), IGFBP1 (gene 3484)
Briefly: LTEA_HepaRG_IGFBP1: Life Technologies and Expression Analysis (LTEA) Assay for Insulin-like growth factor-binding protein 1 (IGFBP1) using HepaRG (AID 2283508). Put shortly:
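HepaRG cells, plated 48 h then switched to serum-free induction medium, exposed in duplicate for 48 h to 8-point half-log series from 100 uM in 0.5% DMSO. mRNA measured by qRT-PCR, normalized to ACTB/GAPDH/POLR2A; bidirectional fit versus DMSO.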

Read-out in assay [16]: Early growth response protein 1 (EGR1) transcription factor, EGR1 (gene 1958)
Briefly: LTEA_HepaRG_EGR1: Life Technologies and Expression Analysis (LTEA) Assay for Early growth response protein 1 (EGR1) transcription factor using HepaRG (AID 2283490). Put shortly: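 HepaRG, 48 h exposure, 8-pt half-log series from 100 uM, 0.5% DMSO vehicle; EGR1 transcript by TaqMan qRT-PCR (Fluidigm array), housekeeping-normalized; bidirectional fit relative to DMSO baseline.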

Read-out in assay [17]: growth arrest and DNA damage 45 (GADD45G), GADD45G (gene 10912)
Briefly: LTEA_HepaRG_GADD45G: Life Technologies and Expression Analysis (LTEA) Assay for growth arrest and DNA damage 45 (GADD45G) using HepaRG (AID 2283499). Put shortly: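 Differentiated human HepaRG cells, 48 h post-plating, exposed 48 h in serum-free induction medium to 8 half-log concentrations (top 100 uM, 0.5% DMSO) in duplicate. GADD45G mRNA measured by Fluidigm TaqMan qRT-PCR, normalized to ACTB, GAPDH, POLR2A; bidirectional fit versus DMSO.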

Read-out in assay [18]: Intercellular Adhesion Molecule 1 (ICAM1), ICAM1 (gene 3383)
Briefly: LTEA_HepaRG_ICAM1: Life Technologies and Expression Analysis (LTEA) Assay for Intercellular Adhesion Molecule 1 (ICAM1) using HepaRG (AID 2283507). Put shortly:
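Differentiated human HepaRG cells in serum-free induction medium exposed 48 h in duplicate to 8 half-log concentrations (top 100 uM, 0.5% DMSO). ICAM1 mRNA quantified by TaqMan qRT-PCR, normalized to ACTB, GAPDH and POLR2A; bidirectional fitting versus DMSO.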

Activity calls are given as the source filed them. Rule for the calls: active = hit-call score of the fitted dose curve at least 0.9, where 1 is the maximum; inactive = score below 0.9.

Usually AC50 stands for the concentration at which the activity in the assay is half-maximal.

Chain of Cytochrome P450 3A7 (Homo sapiens) (P24462 whole entry, looked up): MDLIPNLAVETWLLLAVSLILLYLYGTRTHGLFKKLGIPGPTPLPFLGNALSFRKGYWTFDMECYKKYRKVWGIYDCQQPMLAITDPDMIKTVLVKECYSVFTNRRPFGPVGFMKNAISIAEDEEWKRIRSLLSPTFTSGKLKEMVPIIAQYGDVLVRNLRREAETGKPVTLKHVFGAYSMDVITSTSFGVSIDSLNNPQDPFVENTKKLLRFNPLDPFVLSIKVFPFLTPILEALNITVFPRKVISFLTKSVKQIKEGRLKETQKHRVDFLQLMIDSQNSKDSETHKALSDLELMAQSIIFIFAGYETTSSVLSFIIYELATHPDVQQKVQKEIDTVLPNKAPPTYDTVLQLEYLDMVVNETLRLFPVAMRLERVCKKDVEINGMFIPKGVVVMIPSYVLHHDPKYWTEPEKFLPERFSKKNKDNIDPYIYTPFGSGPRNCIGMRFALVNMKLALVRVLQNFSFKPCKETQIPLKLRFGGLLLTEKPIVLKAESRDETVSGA
Chain of Hypoxia-inducible factor 1-alpha (Homo sapiens) (Q16665 whole entry, looked up): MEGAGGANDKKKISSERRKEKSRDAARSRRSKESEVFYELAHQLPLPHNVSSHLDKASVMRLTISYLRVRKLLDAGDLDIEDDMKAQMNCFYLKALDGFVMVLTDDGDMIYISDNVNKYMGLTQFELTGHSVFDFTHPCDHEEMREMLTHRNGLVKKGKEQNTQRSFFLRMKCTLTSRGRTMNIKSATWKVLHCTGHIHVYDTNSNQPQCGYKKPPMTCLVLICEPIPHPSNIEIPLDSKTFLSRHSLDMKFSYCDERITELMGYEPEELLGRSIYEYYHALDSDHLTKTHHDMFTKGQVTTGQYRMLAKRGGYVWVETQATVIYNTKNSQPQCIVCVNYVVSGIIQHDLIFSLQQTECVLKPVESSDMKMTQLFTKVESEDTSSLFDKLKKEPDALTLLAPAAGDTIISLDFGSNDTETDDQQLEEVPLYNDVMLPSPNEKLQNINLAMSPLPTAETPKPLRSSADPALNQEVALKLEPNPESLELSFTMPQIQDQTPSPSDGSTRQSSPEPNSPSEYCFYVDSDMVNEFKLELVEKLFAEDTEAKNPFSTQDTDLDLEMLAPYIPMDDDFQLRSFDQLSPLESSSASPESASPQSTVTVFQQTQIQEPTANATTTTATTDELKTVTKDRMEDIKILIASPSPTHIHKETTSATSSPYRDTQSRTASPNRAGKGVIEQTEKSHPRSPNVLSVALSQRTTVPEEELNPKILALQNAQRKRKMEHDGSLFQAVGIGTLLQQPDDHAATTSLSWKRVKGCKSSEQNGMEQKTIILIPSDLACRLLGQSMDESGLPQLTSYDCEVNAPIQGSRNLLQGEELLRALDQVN

Consider `CC(=O)C(C)=CC1C(C)=CCCC1(C)C` (stereo not given), for which the outcome (in [1]; in [2]; in [3]; in the assay with CYP3A5 (gene 1577); in [4]; in [5]) was inactive. Further, the result in [6], in assay [7], in assay [8], in assay [9], in assay [10] and in assay [11] was inactive. The result (in assay [12]; in assay [13]; in the assay with HGF (gene 3082); in assay [14]; in assay [15]) was inactive.

As to `CN1CCCC1=O`, the result (in assay [16]; in assay [2]; in assay [3]; with CYP3A5 (gene 1577); in [4]; in assay [5]) was inactive. The molecule was called inactive in [6], in assay [7], in assay [8], in assay [17], in assay [9] and in assay [10]. Also, the result (in assay [11]; in assay [12]; in [13]; with HGF (gene 3082); in [14]; in [18]) was inactive. Moreover, the call in [15] was inactive.

For the molecule `Nc1nc(N)c2nc(CNc3ccc(C(=O)N[C@@H](CCC(=O)O)C(=O)O)cc3)cnc2n1`, the AC50 was 102 nM (active) in [16]; 85.2 nM (active) with CYP3A5 (gene 1577); 162 nM (active) in assay [6]; 120 nM (active) in assay [7]; 93.7 nM (active) in assay [15]. Also, the call in assay [2], in assay [3], in assay [4], in assay [5], in assay [8] and in [17] was inactive. For the same molecule, the outcome (in assay [9]; in assay [10]; in assay [11]; in assay [13]; with HGF (gene 3082); in assay [14]) was inactive. In addition, the result in assay [18] was inactive.

In the case of `CC(=O)OC/C=C(\C)CCC=C(C)C`, the outcome (in assay [16]; in assay [2]; in assay [3]; with CYP3A5 (gene 1577); in [4]; in assay [5]) was inactive. Besides, the outcome in assay [6], in assay [7], in assay [8], in assay [17], in assay [9] and in [10] was inactive. For the same molecule, the call in assay [11], in [12], in assay [13], in assay [14] and in [15] was inactive.

Turning to `Cc1ccc(C)c(C)c1`, the call (in assay [1]; in assay [2]; in assay [3]; in the assay with CYP3A5 (gene 1577); in [4]; in [5]) was inactive. The result in [6], in assay [7], in assay [8], in assay [9], in assay [10] and in assay [12] was inactive. For the same molecule, the outcome in assay [13], in [14] and in [15] was inactive.

On to `O=c1[nH]cc(F)c(=O)[nH]1`, for which the outcome (in [1]; in assay [2]; in assay [3]; with CYP3A5 (gene 1577); in assay [4]; in assay [8]) was inactive. The molecule was called inactive (in assay [9]; in assay [10]; in assay [11]; with HGF (gene 3082); in assay [14]; in assay [18]). Further, in assay [15], the molecule was classed as inactive. Moreover, the AC50 in assay [5] is 35000 nM (active); in assay [6], 64600 nM (active); in [7] it was 78000 nM (active); in assay [13], 51000 nM (active).

In the case of `COc1ccc(C)cc1N`, the molecule was called inactive (in assay [16]; in assay [2]; in [3]; with CYP3A5 (gene 1577); in [4]; in assay [5]). Moreover, the result in assay [6], in assay [7], in assay [8], in assay [17], in assay [9] and in [10] was inactive. Besides, the result (in assay [12]; in [13]; in the assay with HGF (gene 3082); in assay [14]; in [15]) was inactive.

These data come from PubChem BioAssay (EPA / NIEHS).
